# In PubChem BioAssay (NCATS):
# Activity calls are given as the source filed them. Calls follow the shape of the dose curve; as a rule, active = well fitted cell-killing curve with a large enough effect; inconclusive = small, poorly fitted or top-dose-only effect; inactive = flat fitted curve, though single readings scatter.
# Assay: MultiTox-Fluor Cytotoxicity Assay - LYMP1-003 - Live Cells (AID 962);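 as to activity change, negative = fewer live cells: 0% = DMSO only and full loss = 92 µM tetraoctylammonium bromide; cytotoxic hits lower the live-cell protease signal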
# Settings: LYMP1-003 lymphoblastoid cells, MultiTox-Fluor live-cell protease fluorescence; series mostly up to 92.2 µM; activity change, negative = fewer live cells: at the top concentration
# From the text: NIH Chemical Genomics Center [NCGC]
# NIH Molecular Libraries Screening Centers Network [MLSCN]
# National Institutes of Environmental Health Sciences [NIEHS]
# National Toxicology Program [NTP]
# We have developed a 1536-well cell-based assay for quantitative high throughput screening (qHTS) against a number of cell lines to determine in vitro cytotoxicity of small molecules. This particular assay uses a human lymphoblastoid cell line (LYMP1-003) purchased from Coriell Institute.
# NCGC Assay Protocol Summary:
# The MultiTox-Fluor Cytotoxicity Assay (Promega) is a homogeneous method to simultaneously measure the relative number of live and dead cells in culture by detecting changes in cell membrane integrity. There are two fluorogenic peptide substrates in the assay reagent. Viable cells are determined when the cell-permeant substrate (GF-AFC) enters the cell and is cleaved by protease from live cells resulting in liberated fluorophore. This live-cell protease activity restricted to viable cells is proportional to cell number. The dead cells are determined by using fluorogenic cell-impermeant peptide substrate (bis-AAF-R110) which cleaved by dead cell proteases leaking from damaged cell membrane.
# Using the MultiTox-Fluor Cytotoxicity Assay, the relative number of live cells was measured in the lymphoblastoid cell line with complete culture medium following compound treatment for 16 hours. The assay was performed in opaque black Kalypsys 1536-well plates. In the screen, tetraoctylammonium bromide was used as positive control. Library compounds were measured for their ability to cause acute toxicity in the cell line, as reflected by a decrease in live cell protease activity, in a concentration-dependent manner. […] AC50 values were determined from concentration-response data modeled with the standard Hill equation.
# qHTS protocol for MultiTox-Fluor Cytotoxicity assay
# [Step] [Parameter] [Value] [Description]
# 1. Reagent; 5 uL; 2500 lymphoblastoid cells/well
# 2. Time; 5 hr; 37 C incubation
# 4. Controls; 23 nL; Tetraoctylammonium bromide 6.4pM to 92 uM
# 5. Time; 16 hr; 37 C incubation
# 6. Reagent; 5 uL; MuliTox-Fluor Assay reagent
# 7. Time; 60 min; Room Temperature
# 8. Detection; live-cell fluorescence (Ex/Em=405/510); EnVision plate reader
# Keywords: cell viability, cytotoxicity, lymphoblastoid cell line, fluorescence, NTPHTS, NTPHTS_NCGC, NIEHS, EPA, DSSTox, MLSMR, MLSCN, NIH Roadmap, qHTS, NCGC
# Potency is read from the fitted curve at half-maximal effect.
SMILES,"activity change, negative = fewer live cells",Potency
O=C(c1ccccc1)c1ccccc1,-2.38% (inactive),–
CCCC(=O)c1cc(O)c(O)cc1O,-0.333% (inactive),–
O=C(NO)c1ccccc1,-8.97% (inactive),–
CC(C)(C)c1ccc(O)c(O)c1,-37.3% (inactive),–
CCCCC(CC)COC(=O)c1ccccc1C(=O)O (stereo not given),-5.96% (inactive),–
CC(=O)OC/C=C(C)/C=C/C=C(C)/C=C/C1=C(C)CCCC1(C)C,-11% (inactive),–
Brc1ccccc1-c1ccccc1,-10.4% (inactive),–
C1=CC2C3C=CC(C3)C2C1 (stereo not given),-0.0946% (inactive),–
O=C(Oc1ccccc1)c1ccccc1O,2.63% (inactive),–
CC(C)C(C)(C)C(C)(C)C(C)(C)S,-9.01% (inactive),–
CCCCCCCCCCCCCCCC[n+]1ccccc1,–,31.6 µM (active)
Cc1cc(C(C)(C)C)c(O)c(C(C)(C)C)c1,-3.19% (inactive),–
OCc1c[nH]c2ccccc12,-8.62% (inactive),–
COc1cc(C=O)ccc1O,-4.58% (inactive),–
Cc1ccc(O)cc1,-2.53% (inactive),–
c1ccc2occc2c1,3.85% (inactive),–
Nc1c2ccccc2nc2ccccc12,-7.82% (inactive),–
Nc1cccc2c(N)cccc12,-26.9% (inactive),–
CC(C)(c1ccc(O)cc1)c1ccc(O)cc1,–,inactive
Oc1ccccc1,-4.15% (inactive),–
